Source: PubChem BioAssay (NCI)
The panel holds about 83,000 compounds, 20% with a hit somewhere; the sample as a whole holds those more often.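 Each cell line was grown in a 96-well plate and treated with one concentration of compound for 48 hours. Values below 10 were considered active.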 Activity calls are given as the source filed them.

Legend:
Test in all cases: NCI-60 one-dose screen, 48 h (100 = growth as untreated, 0 = no growth, -100 = all killed)
Details in all cases: 10 µM unless noted
HCT-15 colon = tested on: HCT-15 colon
HT29 colon = tested on: HT29 colon
SNB-75 CNS = tested on: SNB-75 CNS
SNB-19 CNS = tested on: SNB-19 CNS
U251 CNS = tested on: U251 CNS
PC-3 prostate = tested on: PC-3 prostate
SK-MEL-5 melanoma = tested on: SK-MEL-5 melanoma
UACC-62 melanoma = tested on: UACC-62 melanoma
LOX IMVI melanoma = tested on: LOX IMVI melanoma
SK-MEL-28 melanoma = tested on: SK-MEL-28 melanoma
SK-MEL-2 melanoma = tested on: SK-MEL-2 melanoma
EKVX NSCLC = tested on: EKVX NSCLC
SN12C renal = tested on: SN12C renal
UO-31 renal = tested on: UO-31 renal
TK-10 renal = tested on: TK-10 renal
ACHN renal = tested on: ACHN renal
CAKI-1 renal = tested on: CAKI-1 renal
A498 renal = tested on: A498 renal
MOLT-4 leukemia = tested on: MOLT-4 leukemia
CCRF-CEM leukemia = tested on: CCRF-CEM leukemia

Measured: growth

Oc1[nH]c2ccccc2c1Nn1c(N=N/C=c2/ccc3c(c2)C=NN=3)n[nH]c1=S
inactive: HCT-15 colon 115% | HT29 colon 19.4% | SNB-75 CNS 66.7% | SNB-19 CNS 98.9% | U251 CNS 111% | PC-3 prostate 97.4% | SK-MEL-5 melanoma 92% | UACC-62 melanoma 98.9% | LOX IMVI melanoma 97.6% | SK-MEL-28 melanoma 115% | SK-MEL-2 melanoma 104% | EKVX NSCLC 64.2% | SN12C renal 93.9% | UO-31 renal 74.8% | TK-10 renal 165% | ACHN renal 96.8% | CAKI-1 renal 82.8% | A498 renal 82.9% | MOLT-4 leukemia 103%

COc1ccccc1NC1=C(Cl)C(=O)c2nc(C)ccc2C1=O
inactive: HT29 colon 75% | SNB-75 CNS 105% | SNB-19 CNS 38.9% | U251 CNS 62.8% | PC-3 prostate 27.4% | SK-MEL-28 melanoma 14.1% | SK-MEL-2 melanoma 78.8% | EKVX NSCLC 28.5% | TK-10 renal 148% | A498 renal 71.8%
active: HCT-15 colon -47% | SK-MEL-5 melanoma -93.3% | UACC-62 melanoma -45.8% | LOX IMVI melanoma -73% | SN12C renal -49.5% | UO-31 renal -65.7% | ACHN renal -99.9% | CCRF-CEM leukemia -4.94% | MOLT-4 leukemia -39%

Cn1ccnc1C(=O)/C=C/c1ccc(CNC(=O)c2c(F)c(F)c(F)c(F)c2F)cc1
active: LOX IMVI melanoma -66.4%
inactive: HCT-15 colon 11.8% | HT29 colon 14.7% | SNB-75 CNS 96.3% | SNB-19 CNS 42.2% | U251 CNS 45.6% | PC-3 prostate 35.2% | SK-MEL-5 melanoma 75.7% | UACC-62 melanoma 54.9% | SK-MEL-28 melanoma 90.8% | SK-MEL-2 melanoma 99.4% | EKVX NSCLC 93.2% | SN12C renal 44.5% | UO-31 renal 79.7% | TK-10 renal 79.2% | ACHN renal 47.9% | CAKI-1 renal 76% | A498 renal 83.3% | MOLT-4 leukemia 23%

C=CC(=O)N1CCC=C(c2cc3c(N[C@H](C)c4ccccc4)ncnc3[nH]2)C1
active: SNB-75 CNS 3.25% | TK-10 renal -5.86% | ACHN renal 6.81% | A498 renal -27.8%
inactive: HCT-15 colon 73.2% | HT29 colon 66.5% | SNB-19 CNS 77.1% | U251 CNS 84.2% | PC-3 prostate 68.9% | SK-MEL-5 melanoma 85.7% | UACC-62 melanoma 68.5% | LOX IMVI melanoma 57.5% | SK-MEL-28 melanoma 91.6% | SK-MEL-2 melanoma 89.7% | EKVX NSCLC 28.1% | SN12C renal 29.3% | UO-31 renal 20.5% | CAKI-1 renal 14.4% | MOLT-4 leukemia 93.4%

C=C(C)[C@@H]1CC[C@]2(COCCCNCCC#N)CC[C@]3(C)[C@H](CC[C@@H]4[C@@]5(C)CC[C@H](OCCCNCCC#N)C(C)(C)[C@@H]5CC[C@]43C)[C@@H]12
active: LOX IMVI melanoma -1.84%
inactive: HCT-15 colon 47% | HT29 colon 49.9% | SNB-75 CNS 54.4% | SNB-19 CNS 83.5% | U251 CNS 70.9% | PC-3 prostate 42.5% | SK-MEL-5 melanoma 15% | UACC-62 melanoma 69.1% | SK-MEL-28 melanoma 90.5% | SK-MEL-2 melanoma 93.7% | EKVX NSCLC 36.1% | SN12C renal 52% | UO-31 renal 41.3% | TK-10 renal 74.9% | ACHN renal 65.3% | CAKI-1 renal 34.8% | A498 renal 43.3% | MOLT-4 leukemia 28.2%

COc1ccc(C2c3sc4c(C)cccc4c3Oc3nc(CC(=O)Nc4ccccc4)[nH]c(=O)c32)cc1 (stereo not given)
inactive: HCT-15 colon 51.9% | HT29 colon 94.1% | SNB-75 CNS 39.4% | SNB-19 CNS 89% | U251 CNS 106% | PC-3 prostate 83.1% | SK-MEL-5 melanoma 76.9% | UACC-62 melanoma 63.2% | LOX IMVI melanoma 48.5% | SK-MEL-28 melanoma 76% | SK-MEL-2 melanoma 92.8% | EKVX NSCLC 47.1% | SN12C renal 79.1% | UO-31 renal 46.7% | TK-10 renal 141% | ACHN renal 92.9% | CAKI-1 renal 46% | A498 renal 70.6% | MOLT-4 leukemia 101%

O=C(Nc1ccc2c(ccn2Cc2ccccn2)c1)c1ccnnc1
inactive: HCT-15 colon 111% | HT29 colon 103% | SNB-75 CNS 56% | SNB-19 CNS 102% | U251 CNS 108% | PC-3 prostate 91.4% | SK-MEL-5 melanoma 98.9% | UACC-62 melanoma 86.3% | LOX IMVI melanoma 101% | SK-MEL-28 melanoma 108% | SK-MEL-2 melanoma 102% | EKVX NSCLC 75.6% | SN12C renal 70.2% | UO-31 renal 58.8% | TK-10 renal 60.2% | ACHN renal 97.3% | CAKI-1 renal 65.9% | A498 renal 56.8% | MOLT-4 leukemia 115%

COc1cc(-c2nn(C(C)(C)C)cc2-c2ccnc(NCCCNS(=O)(=O)c3ccc(F)cc3)n2)ccc1Cl
inactive: HCT-15 colon 59.7% | HT29 colon 73.2% | SNB-75 CNS 48.1% | SNB-19 CNS 92.9% | U251 CNS 89.3% | PC-3 prostate 51.5% | SK-MEL-5 melanoma 85% | UACC-62 melanoma 72.2% | LOX IMVI melanoma 74.8% | SK-MEL-28 melanoma 89.8% | SK-MEL-2 melanoma 86.9% | EKVX NSCLC 39% | SN12C renal 52.5% | UO-31 renal 42.3% | TK-10 renal 68.8% | ACHN renal 83.6% | CAKI-1 renal 25% | A498 renal 51.9% | MOLT-4 leukemia 49.5%

O=C(Nc1ccc2c(ccn2Cc2ccccn2)c1)c1cnccn1
inactive: HCT-15 colon 112% | HT29 colon 109% | SNB-75 CNS 57.9% | SNB-19 CNS 102% | U251 CNS 105% | PC-3 prostate 101% | SK-MEL-5 melanoma 97.5% | UACC-62 melanoma 89.6% | LOX IMVI melanoma 98.3% | SK-MEL-28 melanoma 111% | SK-MEL-2 melanoma 103% | EKVX NSCLC 75.7% | SN12C renal 75.9% | UO-31 renal 57% | TK-10 renal 61.9% | ACHN renal 100% | CAKI-1 renal 66.2% | A498 renal 40.8% | MOLT-4 leukemia 101%

COc1ccccc1C(=O)Nc1cccc2c1C(=O)C(=O)C=C2
inactive: HCT-15 colon 93.6% | HT29 colon 62.5% | SNB-75 CNS 70% | SNB-19 CNS 106% | U251 CNS 107% | PC-3 prostate 89.8% | SK-MEL-5 melanoma 93.2% | UACC-62 melanoma 105% | LOX IMVI melanoma 63.1% | SK-MEL-28 melanoma 108% | SK-MEL-2 melanoma 109% | EKVX NSCLC 72.2% | SN12C renal 90.9% | UO-31 renal 59.2% | TK-10 renal 116% | ACHN renal 101% | CAKI-1 renal 76.4% | A498 renal 38.4% | MOLT-4 leukemia 36.8%

Cc1noc(C)c1CSc1nc2ccccc2n1-c1ccccc1
inactive: HCT-15 colon 106% | HT29 colon 106% | SNB-75 CNS 30.9% | SNB-19 CNS 96.5% | U251 CNS 102% | PC-3 prostate 100% | SK-MEL-5 melanoma 94.4% | UACC-62 melanoma 72.5% | LOX IMVI melanoma 88.2% | SK-MEL-28 melanoma 111% | SK-MEL-2 melanoma 107% | EKVX NSCLC 65.2% | SN12C renal 81.4% | UO-31 renal 48.8% | TK-10 renal 58.9% | ACHN renal 96.1% | CAKI-1 renal 41.6% | A498 renal 48.1% | MOLT-4 leukemia 97%

Cc1cc(S(=O)(=O)N(C)C)cc(NCC(=O)NC(=O)NCC(C)C)c1C
inactive: HCT-15 colon 110% | HT29 colon 114% | SNB-75 CNS 45% | SNB-19 CNS 105% | U251 CNS 108% | PC-3 prostate 101% | SK-MEL-5 melanoma 96.5% | UACC-62 melanoma 91.8% | LOX IMVI melanoma 96.4% | SK-MEL-28 melanoma 102% | SK-MEL-2 melanoma 105% | EKVX NSCLC 63.1% | SN12C renal 87.9% | UO-31 renal 57.1% | TK-10 renal 68.2% | ACHN renal 94.4% | CAKI-1 renal 64.3% | A498 renal 51.7% | MOLT-4 leukemia 96.1%

CC(C)(O)c1cncc(-c2ccc3ncnc(NCc4ccccc4)c3c2)c1
inactive: HCT-15 colon 103% | HT29 colon 96.7% | SNB-75 CNS 31% | SNB-19 CNS 91.8% | U251 CNS 109% | PC-3 prostate 84.1% | SK-MEL-5 melanoma 87.6% | UACC-62 melanoma 84.3% | LOX IMVI melanoma 57.2% | SK-MEL-28 melanoma 88% | SK-MEL-2 melanoma 107% | EKVX NSCLC 32.7% | SN12C renal 57.6% | UO-31 renal 37.1% | TK-10 renal 42.8% | ACHN renal 66.4% | CAKI-1 renal 42.6% | MOLT-4 leukemia 98.6%
active: A498 renal 5.8%

COc1cc(/C=C2\C(=O)Nc3ccccc32)ccc1OCc1ccc(F)cc1
inactive: HCT-15 colon 101% | HT29 colon 105% | SNB-75 CNS 106% | SNB-19 CNS 99.3% | U251 CNS 106% | PC-3 prostate 101% | SK-MEL-5 melanoma 102% | UACC-62 melanoma 92.7% | LOX IMVI melanoma 97.3% | SK-MEL-28 melanoma 110% | SK-MEL-2 melanoma 107% | EKVX NSCLC 97.7% | SN12C renal 100% | UO-31 renal 84.7% | TK-10 renal 130% | ACHN renal 102% | A498 renal 89.2% | CCRF-CEM leukemia 102% | MOLT-4 leukemia 96.8%

O=C(O)c1ccc(-n2cc(CNc3cc(F)c(F)c(F)c3)c(-c3cccc(F)c3)n2)cc1
inactive: HCT-15 colon 46.8% | HT29 colon 106% | SNB-75 CNS 106% | SNB-19 CNS 97.4% | U251 CNS 93.3% | PC-3 prostate 79.1% | SK-MEL-5 melanoma 67.4% | UACC-62 melanoma 58.2% | LOX IMVI melanoma 104% | SK-MEL-28 melanoma 83.2% | SK-MEL-2 melanoma 79.6% | EKVX NSCLC 65.5% | SN12C renal 91.3% | UO-31 renal 77% | TK-10 renal 128% | ACHN renal 77.4% | A498 renal 99.4% | CCRF-CEM leukemia 92.3% | MOLT-4 leukemia 79.8%
